Experimental data published in the supplement of paper PMC12645437, “Orthogonal IMiD-Degron Pairs Induce Selective Protein Degradation in Cells” (ACS Chemical Biology, 2025).
In all, about 8,300 sequences were measured (“log2 fold change of degron read counts, EGFP-low vs EGFP+ sorted cells (limma voom), compound-induced degradation”: median about -1.1, highest 2% from about 3.2 on). Only a selection was taken, and the highest values are over-represented in it overall.

T1: CRBN, Q96SW2
T1 chain: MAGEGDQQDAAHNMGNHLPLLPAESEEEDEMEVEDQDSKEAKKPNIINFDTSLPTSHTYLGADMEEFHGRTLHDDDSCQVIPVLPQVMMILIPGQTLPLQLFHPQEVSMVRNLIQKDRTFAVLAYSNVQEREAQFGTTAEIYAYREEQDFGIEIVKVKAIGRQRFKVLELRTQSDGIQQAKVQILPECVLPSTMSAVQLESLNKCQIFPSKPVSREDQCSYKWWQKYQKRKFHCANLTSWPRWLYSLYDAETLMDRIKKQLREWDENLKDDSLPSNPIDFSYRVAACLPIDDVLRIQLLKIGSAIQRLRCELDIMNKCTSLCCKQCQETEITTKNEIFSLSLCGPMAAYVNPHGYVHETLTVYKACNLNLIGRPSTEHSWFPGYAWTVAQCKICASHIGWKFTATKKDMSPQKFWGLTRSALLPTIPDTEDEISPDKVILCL


Molecular target: T1, CRBN, Q96SW2
Experiment: log2 fold change of degron read counts, EGFP-low vs EGFP+ sorted cells (limma voom), compound-induced degradation; higher = more compound-induced degradation of the degron-EGFP fusion; degrons are variants of IKZF1/3 zinc finger 2; compound dose not given here
Conditions: Jurkat, 18 h
[1] = compound: compound 19 (5-tert-butyl-thalidomide)
[2] = compound: compound 22 (5-morpholino-thalidomide)
[3] = compound: compound 33 (diphenyl IMiD analogue)
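Further: pooled lentiviral library of zinc finger degron-EGFP fusions in mCherry-positive Jurkat cells, FACS-sorted after compound exposure, with degron abundance counted by next-generation sequencing.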

Sequence | log2 fold change of degron read counts [1] | log2 fold change of degron read counts [2] | log2 fold change of degron read counts [3] | log2 fold change of degron read counts (compound: thalidomide)
FNCPICGANFTQKGNLLRHIKL [46F_47N_49P_50I_52G_53A_54N_55F_67L_, Q9UKT9] | 2.14 | 0.903 | 0.95 | 0.651
FMCPICGANFTQKGNLLRHIKL [46F_47M_49P_50I_52G_53A_54N_55F_67L_, Q9UKT9] | -0.073 | 1.2 | 2.87 | 1.98
FQCPICGANFTQKGNLLRHIKL [46F_47Q_49P_50I_52G_53A_54N_55F_67L_, Q9UKT9] | 0.555 | 2.18 | 2.19 | 3.58
FVCPICGANFTQKGNLLRHIKL [46F_47V_49P_50I_52G_53A_54N_55F_67L_, Q9UKT9] | 0.327 | 2.63 | 1.9 | 2.81
FHCPQCGAWFTQKGNLLRHIKL [46F_47H_49P_50Q_52G_53A_54W_55F_67L_, Q9UKT9] | -1.82 | -2.04 | -1.61 | -2.14
FLCDICGAEFTQKGNLLRHIKL [46F_47L_49D_50I_52G_53A_54E_55F_67L_, Q9UKT9] | -0.631 | -2.41 | -1.1 | -0.617
FDCDQCGAYFTQKGNLLRHIKL [46F_47D_49D_50Q_52G_53A_54Y_55F_67L_, Q9UKT9] | -2.22 | -2.78 | -2.57 | -2.51
FACPICGANFTQKGNLLRHIKL [46F_47A_49P_50I_52G_53A_54N_55F_67L_, Q9UKT9] | 3.04 | 1.85 | 1.61 | 1.07
FWCPICGANFTQKGNLLRHIKL [46F_47W_49P_50I_52G_53A_54N_55F_67L_, Q9UKT9] | 2.99 | 3.64 | 1.91 | 1.51
FICPICGANFTQKGNLLRHIKL [46F_47I_49P_50I_52G_53A_54N_55F_67L_, Q9UKT9] | -0.552 | 2.74 | 2.01 | 2.63
LTCEICGFGCTQKGNLLRHIKL [46L_47T_49E_50I_52G_53F_54G_55C_67L_, Q9UKT9] | 0.777 | 1.03 | 0.337 | 1.18
FHCPICGAYFTQKGNLLRHIKL [46F_47H_49P_50I_52G_53A_54Y_55F_67L_, Q9UKT9] | 2.3 | 1.96 | 1.93 | 0.872
FNCNQCGHKFTQKGNLLRHIKL [46F_47N_49N_50Q_52G_53H_54K_55F_67L_, Q9UKT9] | -2.94 | -2.21 | -2.62 | -2.32
FTCDVCGALFTQKGNLLRHIKL [46F_47T_49D_50V_52G_53A_54L_55F_67L_, Q9UKT9] | -1.7 | -2.19 | -1.1 | -1.72
FSCEVCGAAFTQKGNLLRHIKL [46F_47S_49E_50V_52G_53A_54A_55F_67L_, Q9UKT9] | 3.6 | 3.21 | 2.57 | 2.01
FTCEVCGAAFTQKGNLLRHIKL [46F_47T_49E_50V_52G_53A_54A_55F_67L_, Q9UKT9] | 2.8 | 3.24 | 2.06 | 3.05
FTCNVCGAAFTQKGNLLRHIKL [46F_47T_49N_50V_52G_53A_54A_55F_67L_, Q9UKT9] | 0.179 | 1.08 | 1.44 | 1.29

Sequence | log2 fold change of degron read counts [1] | log2 fold change of degron read counts [2] | log2 fold change of degron read counts [3] | log2 fold change of degron read counts (compound: thalidomide)
FKCEVCGAAFTQKGNLLRHIKL [46F_47K_49E_50V_52G_53A_54A_55F_67L_, Q9UKT9] | 2.13 | -0.688 | -1.68 | 0.479
FTCPVCGAAFTQKGNLLRHIKL [46F_47T_49P_50V_52G_53A_54A_55F_67L_, Q9UKT9] | 2.3 | 3.11 | 2.78 | 3
FDCEVCGAAFTQKGNLLRHIKL [46F_47D_49E_50V_52G_53A_54A_55F_67L_, Q9UKT9] | 2.09 | 0.14 | 0.426 | 1.14
LTCPICGFPCTQKGNLLRHIKL [46L_47T_49P_50I_52G_53F_54P_55C_67L_, Q9UKT9] | 0.155 | 1.3 | 1.14 | 1.64
FDCPICGHEFTQKGNLLRHIKL [46F_47D_49P_50I_52G_53H_54E_55F_67L_, Q9UKT9] | -3 | -2.96 | -2.14 | -2.07
FVCNQCGHVFTQKGNLLRHIKL [46F_47V_49N_50Q_52G_53H_54V_55F_67L_, Q9UKT9] | -2.66 | -3.07 | -2.27 | -2.93
FMCEICGRFFTQKGNLLRHIKL [46F_47M_49E_50I_52G_53R_54F_55F_67L_, Q9UKT9] | -2.5 | -2.11 | -1 | -1.98
FSCDVCGAMFTQKGNLLRHIKL [46F_47S_49D_50V_52G_53A_54M_55F_67L_, Q9UKT9] | 0.106 | -0.592 | -0.74 | -1.71
FRCDICGAAFTQKGNLLRHIKL [46F_47R_49D_50I_52G_53A_54A_55F_67L_, Q9UKT9] | 1.51 | 1.47 | 2.34 | 1.21
FCCDICGAAFTQKGNLLRHIKL [46F_47C_49D_50I_52G_53A_54A_55F_67L_, Q9UKT9] | 2.88 | 2.17 | 0.975 | 0.534
FYCDICGAAFTQKGNLLRHIKL [46F_47Y_49D_50I_52G_53A_54A_55F_67L_, Q9UKT9] | 3.37 | 3.23 | 2.4 | -0.554
FWCDICGAAFTQKGNLLRHIKL [46F_47W_49D_50I_52G_53A_54A_55F_67L_, Q9UKT9] | 3.12 | 3.67 | 1.49 | -0.516
FVCDICGAAFTQKGNLLRHIKL [46F_47V_49D_50I_52G_53A_54A_55F_67L_, Q9UKT9] | 0.447 | 2.48 | 1.33 | 1.87
FQCDICGAAFTQKGNLLRHIKL [46F_47Q_49D_50I_52G_53A_54A_55F_67L_, Q9UKT9] | 1.74 | 2.51 | 0.983 | 3.01
FACDICGAAFTQKGNLLRHIKL [46F_47A_49D_50I_52G_53A_54A_55F_67L_, Q9UKT9] | 3.42 | 2.04 | -0.474 | -0.517
FMCDICGAAFTQKGNLLRHIKL [46F_47M_49D_50I_52G_53A_54A_55F_67L_, Q9UKT9] | 0.96 | 1.45 | 2.6 | 0.343
FICDICGAAFTQKGNLLRHIKL [46F_47I_49D_50I_52G_53A_54A_55F_67L_, Q9UKT9] | -0.22 | 2.29 | 1.39 | 1.5
